Results filed as inconclusive are left out. Active and inactive are the calls of the source. The call rests on the fitted dose curve; in most records, active means well fitted curve in the direction sought with a large enough effect; inconclusive means small, poorly fitted or top-dose-only effect, or another doubt; inactive means no such curve, though single readings can be large; an effect the other way counts as inactive or inconclusive.
Experiments:
[1] = Cell Viability - LYMP2-004 (AID 966); further: nearly all actives have a fitted effect of over 65% in size
How it was run: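 Human lymphoblastoid cells (2500/well) in complete medium were treated with compounds for 24 hr at 37 C, then intracellular ATP was measured by CellTiter-Glo luminescence. AC50 values came from Hill-equation fits of concentration-response data.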

[2] = Cell Viability - LYMP2-005 (AID 967); further: series mostly up to about 92 µM
How it was run: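 CellTiter-Glo luminescence (cellular ATP) read-out; LYMP2-005 lymphoblastoid cells, 2500/well, 5 h pre-incubation, then 24 h compound exposure at 37 C in complete medium. Tetraoctylammonium bromide positive control; AC50 by standard Hill fit.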

[3] = Cell Viability - LYMP2-009 (AID 968); further: series mostly up to about 92 µM; nearly all actives have a fitted effect of over 55% in size
[4] = Cell Viability - LYMP2-011 (AID 969); further: nearly all actives have a fitted effect of over 60% in size
How it was run: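 Human lymphoblastoid cells (2500/well) were plated in complete medium, preincubated 5 hr at 37 C, then exposed to compounds for 24 hr at 37 C. Intracellular ATP was read by CellTiter-Glo luminescence, and AC50 came from Hill-equation concentration-response fits.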

[5] = Cell Viability - LYMP2-015 (AID 971); further: nearly all actives have a fitted effect of over 55% in size
How it was run: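 Human lymphoblastoid cells (2500/well) in complete medium were preincubated 5 hr at 37 C, then compound-treated 24 hr at 37 C. Intracellular ATP was read by CellTiter-Glo luminescence after 30 min at room temperature; AC50 came from Hill-equation concentration-response fits.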

[6] = Cell Viability - LYMP2-017 (AID 972); further: series mostly up to about 92 µM; nearly all actives have a fitted effect of over 55% in size
How it was run: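 Human lymphoblastoid cells (2500/well) were seeded in complete medium, held 5 hr at 37 C, then exposed to compounds for 24 hr at 37 C. Intracellular ATP was read by CellTiter-Glo luminescence after 30 min at room temperature, with AC50 values from Hill-equation fits.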

[7] = Cell Viability - LYMP2-019 (AID 973); further: nearly all actives have a fitted effect of over 55% in size
How it was run: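 Human lymphoblastoid cells were seeded at 2500 cells/well, preincubated 5 hr at 37 C, then exposed to compounds for 24 hr at 37 C in complete medium. Intracellular ATP was measured by CellTiter-Glo luminescence; AC50 from Hill fits.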

[8] = Cell Viability - LYMP2-021 (AID 974)
How it was run: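 Human lymphoblastoid cells (2500/well) were preincubated 5 hr at 37 C, then exposed to compounds for 24 hr at 37 C in complete medium. Intracellular ATP was read by CellTiter-Glo luminescence; AC50 came from Hill-equation fits of concentration-response data.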

[9] = Cell Viability - LYMP2-023 (AID 975)
How it was run: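 Human lymphoblastoid cells (2500/well) were preincubated 5 hr at 37 C, then exposed to compounds for 24 hr at 37 C in complete medium. Cellular ATP was read by CellTiter-Glo luminescence, and AC50 came from Hill-equation fits.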

[10] = Cell Viability - LYMP2-013 (AID 970)
How it was run: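 Human lymphoblastoid cells, 2500/well, were preincubated 5 hr at 37 C, then treated with compounds for 24 hr at 37 C in complete medium. Intracellular ATP was read by CellTiter-Glo luminescence; AC50 from Hill-equation fits of concentration-response data.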

Measured: Potency

CCC(C)=O
not listed: [10]
inactive: all other assays above

Nc1ccc(Cl)cc1[N+](=O)[O-]
not listed: [6]
inactive: all other assays above

C/C(C=O)=C/c1ccccc1
not listed: [5]
inactive: all other assays above

CCCCOCCOCCOCCCC
not listed: [6]
inactive: all other assays above

CC(C)(C)OC=O
not listed: [7] | [8]
inactive: all other assays above

ON=C1CCCCC1
not listed: [5]
inactive: all other assays above

CC(=O)Nc1cccc(N)c1
not listed: [5] | [8]
inactive: all other assays above

CCCCCCCN
not listed: [5]
inactive: all other assays above

CC(C)c1ccccc1
not listed: [6]
inactive: all other assays above

CCCCC(=O)N(C)C
not listed: [5] | [8]
inactive: all other assays above

Cc1nc2ccc(Cl)cc2[nH]1
not listed: [5] | [6]
inactive: all other assays above

OCCO
not listed: [6]
inactive: all other assays above

COC(=O)CS
not listed: [5]
inactive: all other assays above

O=C(O)c1ccc(C(=O)O)cc1
not listed: [5]
inactive: all other assays above

CCCC=O
not listed: [6]
inactive: all other assays above

CCN(C(=O)N(CC)c1ccccc1)c1ccccc1
not listed: [5]
inactive: all other assays above

Cc1ccc2nc(-c3ccc(N)cc3)sc2c1S(=O)(=O)O
not listed: [5] | [6]
inactive: all other assays above

Oc1cccc(Nc2ccccc2)c1
not listed: [6]
inactive: all other assays above

Cc1ccco1
not listed: [5]
inactive: all other assays above

CCC(=O)/C=C/C1C(C)=CCCC1(C)C (stereo not drawn)
not listed: [7]
inactive: all other assays above

C=CCCC
not listed: [5] | [8]
inactive: all other assays above

CCc1ccccc1
not listed: [5]
inactive: all other assays above

CC(=C/C=C/C(C)=C/C=C/C=C(C)/C=C/C=C(C)/C=C/C(=O)O)/C=C/C(=O)O
not listed: [10]
inactive: all other assays above

CC(=O)OCCC(C)C
not listed: [6]
inactive: all other assays above

FC(F)(F)c1ccccc1Cl
not listed: [5] | [6]
inactive: all other assays above

CCN(CC)c1cccc(O)c1
not listed: [5]
inactive: all other assays above

C=CCOC(=O)CCCCCCCC
not listed: [5]
inactive: all other assays above

O=CNc1ccccc1
not listed: [5] | [6]
inactive: all other assays above

Cc1cc(C)cc(N)c1
not listed: [6]
inactive: all other assays above

Cc1ccc([N+](=O)[O-])c(N)c1
not listed: [5]
inactive: all other assays above

O=C(O)CN(CC(=O)O)CC(=O)O
not listed: [5]
inactive: all other assays above

Cc1cccc([N+](=O)[O-])c1C(=O)O
not listed: [6]
inactive: all other assays above

C/C=C1\CC2C=CC1C2 (stereo not drawn)
not listed: [6]
inactive: all other assays above

CC/C=C/C#N
not listed: [5]
inactive: all other assays above

O=Cc1ccccc1Cl
not listed: [10]
inactive: all other assays above

COc1cccc(N)c1
not listed: [6]
inactive: all other assays above

CCCOCC(C)O (stereo not drawn)
not listed: [6]
inactive: all other assays above

NC=O
not listed: [4] | [6]
inactive: all other assays above

C(=C/c1ccccc1)/c1ccccc1
not listed: [10]
inactive: all other assays above

O=[N+]([O-])c1cc(C(F)(F)F)ccc1Cl
not listed: [4]
inactive: all other assays above

Cc1cscn1
not listed: [5] | [10]
inactive: all other assays above

CCC(O)C(C)(C)C (stereo not drawn)
not listed: [10]
inactive: all other assays above

COc1ccc(OC)cc1
not listed: [4]
inactive: all other assays above

CCOc1cc(OCC)c(C(C)=O)cc1OCC
not listed: [10]
inactive: all other assays above

C=C(C)C(N)=O
not listed: [4] | [5]
inactive: all other assays above

O=C(Cl)c1c(Cl)cccc1Cl
not listed: [4]
inactive: all other assays above

CC(C)Cc1nccs1
not listed: [10]
inactive: all other assays above

Cc1cc([N+](=O)[O-])ccc1N
not listed: [10]
inactive: all other assays above

Cc1c(N)cccc1[N+](=O)[O-]
not listed: [4] | [5]
inactive: all other assays above

CCOC(=O)OCC
not listed: [6] | [10]
inactive: all other assays above

O=c1[nH][nH]c(=O)c2cc([N+](=O)[O-])ccc12
not listed: [10]
inactive: all other assays above

Cc1ccc(C)c(N)c1
not listed: [4]
inactive: all other assays above

c1ccc(Nc2ccccc2)cc1
not listed: [4]
inactive: all other assays above

CC#N
not listed: [10]
inactive: all other assays above

CCOc1cccc(N)c1
not listed: [4] | [5]
inactive: all other assays above

O=Cc1ccc(C(=O)O)cc1
not listed: [4]
inactive: all other assays above

Cc1ccccc1C=O
not listed: [10]
inactive: all other assays above

CN(C)CCCCl
not listed: [4]
inactive: all other assays above

From PubChem BioAssay (NCATS)
